# Test results: PubChem BioAssay (NCI)
# About 83,000 compounds went through this panel and 20% of them were active in at least one assay; those are over-represented in the sample as a whole.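 The test compound was applied at a single concentration to cells in 96-well plates for 48 hours, and percent growth was recorded.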 Unmarked numbers belong to inactive results. Active and inactive are the calls of the source. Rule for the calls: active = growth percent below 10; inactive = the rest.
# System: OVCAR-3 ovarian
# Assay: NCI-60 one-dose screen, 48 h (100 = growth as untreated, 0 = no growth, -100 = all killed)
# Settings: 10 µM unless noted
row,Structure (SMILES),growth
1,c1csc(-c2cn3nc(-c4c[nH]c5ccccc45)sc3n2)c1,-7.97% (active)
2,O=C1C=CC2(O)OC/C(=C\c3ccccc3)C(O)=C2C1=O (centres undefined),11.7%
3,C=C1CC[C@@H]2C(C)(C)[C@H](O)CC[C@@]2(C)[C@@H]1COc1ccc2ccc(=O)oc2c1,46.8%
4,COC(=O)c1c(C)nc(C)c2c1C(=O)C=C(NCc1ccccc1)C2=O,44.1%
5,COC(=O)c1ccc2cc(OC)c(OC)cc2c1,112%
6,O=C(c1cccc(N2CCOCC2)n1)c1c[nH]c2ccccc12,91%
7,C=C[C@@]1(C)CC(=O)[C@@H](C(C)(C)c2cn(C)c3ccc(Br)cc23)C[C@@H]1O[Si](C)(C)C(C)(C)C,103%
8,COCCOC(C)C(/C=N/NC(N)=S)=N/NC(N)=S (centres undefined),13.9%
9,Cc1cc(N2CCN(CC(=O)Nc3ccc4c(ccn4Cc4ccccc4)c3)CC2)nc(N2CCOCC2)n1,89.3%
10,COc1ccc(C2CC(c3ccccc3)=NN2C(=O)c2cc(OC)c(OC)c(OC)c2)cc1O (centres undefined),17%
11,Cc1ccc(O)c(NC(=O)c2cccc(Nc3ccnc(C(F)(F)F)c3)c2)c1,93.2%
12,Cc1ncc(C(=O)Nc2ccc(CN3CCN(C)CC3)c(C(F)(F)F)c2)cc1C#Cc1cnc(N)c2ccc(C#N)cc12,25%
13,Cc1nn(C)c2ncnc(N/N=C/c3cccc(O)c3O)c12,25.5%
14,O=C(O)CC(C(=O)O)/C(=C\c1ccccc1)c1ccccc1 (centres undefined),113%
15,Fc1ccc2[nH]cc(-c3nc(-c4c[nH]c5c(Cl)nccc45)cs3)c2c1,70.9%
16,CCCN(CCSSCCNc1nc(N(C)O)nc(N(C)O)n1)c1nc(N(C)O)nc(N(C)O)n1,51.6%
17,CCOC(=O)c1cn2ncnc(Oc3ccc(NC(=O)NC4CC4)c(Cl)c3)c2c1C,107%
18,COC1C(O)CC(OC2CC(OC3CC(O[C@@H]4C(=O)c5c(cc6cc(OC7CC(OC8CC(O)C(O)C(C)O8)C(O)C(C)O7)c(C)c(O)c6c5O)CC4[C@H](OC)[C@@H](O)C(C)=O)OC(C)C3O)OC(C)C2O)OC1C (some centres undefined),5.36% (active)
19,COC12C=C/C(=C(/C(=O)OCc3csc(SC)n3)C(=O)CCCCCCCCC3(OC)C=C/C(=C(/C(=O)OCc4cnc(SC)s4)C(=O)CCCCCCCC1)O3)O2 (centres undefined),21.5%
20,COc1ccc(/C=C2\CN(C(=O)C(Cl)Cl)C/C(=C\c3ccc(OC)c(OC)c3)C2=O)cc1OC,-16.6% (active)
21,Cc1c2cnccc2c(C)c2c1c1cc(CO)ccc1n2C,-33.7% (active)
22,COc1ccc(C=Nc2c(C(=O)Nc3cccc(Cl)c3C)sc3nc(C)c(C(=O)/C=C/c4ccc(OC)cc4)cc23)cc1,4.94% (active)
23,O=[N+]([O-])c1c(O)c(Cl)cc(Cl)c1Cl,111%
24,CN1CCOCCN(C)Cc2ccc3ccc(cc3c2)CN(C)CCOCCN(C)Cc2ccc3ccc(cc3c2)C1,75.6%
25,O=C1/C(=C/c2c[nH]c(=O)[nH]c2=O)SC(=S)N1Cc1ccccc1,108%
26,O=Nc1ccc(NC(=O)Nc2ccc([N+](=O)[O-])cc2)cc1,98.4%
27,N#Cc1nn(-c2cc(=O)[nH]c3ccc(Br)cc23)c(N)c1C#N,103%
28,C[C@H](c1nc2ccc(C#N)cc2[nH]1)[C@H]1CC[C@H]2[C@@H]3CCC4=CC(=O)CC[C@]4(C)[C@H]3CC[C@]12C,72.1%
29,CCOC(=O)C1=C(c2ccccc2)N=C2N(c3ccccc3)N=C(C(C)=O)N2C1c1ccc(F)cc1 (centres undefined),105%
